DUSP3 inh – blocks human VHR1 dual specificity phosphatase; P51452; recombinant VHR phosphatase, pNPP absorbance; inhibition, % at 13.3 µM; 290,000 compounds, 0.52% hits; AID 1654; in the data active = inhibition above about 50%
Target sequence (P51452 whole entry, looked up): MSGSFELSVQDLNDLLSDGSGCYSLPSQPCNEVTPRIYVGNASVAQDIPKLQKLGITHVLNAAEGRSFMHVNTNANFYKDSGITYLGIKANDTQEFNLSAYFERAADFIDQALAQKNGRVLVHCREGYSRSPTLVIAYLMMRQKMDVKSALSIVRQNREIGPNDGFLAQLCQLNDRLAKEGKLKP
MazF activator – activators of E. coli MazEF toxin-antitoxin RNase | FAM/BHQ RNA-DNA oligo cleavage fluorescence, 5 h | P0AE70 | 350,000 compounds, 0.32% hits | activation, % at 20 µM; in the data active = activation above about 50%
Target sequence (P0AE70 whole entry, looked up): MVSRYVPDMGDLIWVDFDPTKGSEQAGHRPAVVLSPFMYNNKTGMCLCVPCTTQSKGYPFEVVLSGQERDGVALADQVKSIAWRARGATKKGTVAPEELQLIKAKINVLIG
BoNT-A LC inh2 – inhibitors of Botulinum neurotoxin A light chain protease; multiplex microsphere protease substrate cleavage, flow cytometry; inhibition, % at 10 µM; 360,000 compounds, 0.17% hits; AID 588499; note: plate controls were buffer without enzyme for full effect and enzyme alone for no effect
Bead autofluor – flagged as autofluorescent in microsphere protease counterscreen; fluorescence intensity (test concentration not listed); 360,000 compounds, 3.1% hits; AID 624483; compound autofluorescence counterscreen, microsphere flow cytometry; active compounds read high; in the data active = fluorescence intensity above about 16000; inconclusive = no clear call, values can overlap the other calls
BoNT F protease – BoNT F light chain protease inhibition. 360,000 compounds, 0.22% hits. inhibition, % at 10 µM. AID 588497. Multiplex microsphere protease cleavage assay, flow cytometry; in the data active = inhibition above about 35%, passing the limit was not always enough; inconclusive = no clear call, values can overlap the other calls; note: plate controls were buffer without enzyme for full effect and enzyme alone for no effect
Anthrax LF inh2 – anthrax lethal factor protease inhibition. inhibition, % at 10 µM. 360,000 compounds, 0.12% hits. P15917. multiplex microsphere protease cleavage assay, LF; note: plate controls were buffer without enzyme for full effect and enzyme alone for no effect
Active calls of the source: *; u = inconclusive; x = not tested or not shown; + = active, no number. In the library only some 4.1% were active in any assay of this set; here they are far more common. Cut-off read from the data, not from the text of the source, unless noted: active = inhibition above about 30%; inconclusive = no clear call, values can overlap the other calls; inactive = below that.

SMILES | DUSP3 inh | MazF activator | BoNT-A LC inh2 | Bead autofluor | BoNT F protease | Anthrax LF inh2
COc1ccccc1C(=O)Nc1ccc2c(c1)OCO2 | 25 | 7 | 1 | 23284* | -2 | -1
COc1ccc(C(=O)Nc2cc(OC)c(Cl)cc2OC)cc1 | 18 | -4 | 0 | 4944 | -10 | -9
Cc1ccc2nc(N3CCN(C(=O)c4ccc(F)cc4)CC3)c(C#N)cc2c1 | 6 | 2 | 5 | 4690 | 0 | 0
Cc1nc(-n2cc(F)c(=O)[nH]c2=O)c2nc(C)oc2n1 | 0 | -8 | -2 | 17089* | -4 | -4
C[C@H](NC(=O)[C@@H]1CCCN1C(=O)[C@@H]1CCCN1C(=O)OC(C)(C)C)c1ccccc1 | x | x | -1 | 4856 | 1 | 9
Cn1c(=O)oc2cc(S(=O)(=O)NCCN3CCCCCC3)ccc21 | 26 | 2 | u | 21921* | -13 | -5
CCN1CCN(C(=O)C(=O)c2cn(CC(=O)N3CCCC3)c3ccccc23)CC1 | 0 | 2 | -2 | 6511 | -3 | -3
O=C(NC(=S)Nc1nc(-c2ccc(Br)cc2)cs1)c1cccnc1 | 30 | -1 | -1 | 23721* | -2 | -2
CCn1ncc(Cl)c1C(=O)Nc1cc(Cl)ccc1Cl | 18 | -5 | 0 | 22800* | -2 | 2
CCOC(=O)c1nc(C)n(-c2cc(Cl)cc(Cl)c2)n1 | 18 | -2 | 6 | 17779* | 6 | -10
CC(NC(=O)c1ccncc1)C(C)(C)C (configuration not stated) | -2 | -9 | 6 | 21180* | 4 | -13
O=C(CN1C(=O)COc2ccccc21)NCCN1CCCC1 | 50* | 4 | -12 | 10914 | -32 | -4
COc1ccc(N2CCN(CC(=O)Nc3c(C)cc(C)cc3C)CC2)cc1 | 4 | 0 | -2 | 17139* | -2 | 3
Cc1cccc(Nc2nc(N)nc(CN3CCN(C)CC3)n2)c1 | 18 | 10 | -1 | 23797* | -4 | -1
CN(C)CCNc1oc(-c2cccc(Cl)c2)nc1C#N | 51* | 5 | -4 | 20990* | -4 | 1
CN=C1SC(CC(=O)Nc2ccccc2F)C(=O)N1C (configuration not stated) | 2 | 0 | -1 | 5395 | -2 | 3
COCCn1c(=S)[nH]c2cc(C(=O)NC3CCCCC3C)ccc2c1=O (configuration not stated) | x | 2 | 0 | 3534 | 2 | -4
CCCN(CCC)CCSc1nc(O)c(C(C)C)c(=O)[nH]1 | -4 | 3 | u | 18038* | 5 | -14
COc1ccc(CNC(=O)c2cc3cccc(OC)c3oc2=N)cc1 | 54* | 11 | 2 | 5387 | -2 | 2
Cn1c(SCc2ccccc2)nc(C(F)(F)F)cc1=O | 17 | -4 | -1 | 4673 | 3 | 13
O=C1CSc2ccc(C(=O)N3CCN(c4ccccn4)CC3)cc2N1 | 8 | 6 | u | 25914* | -7 | -2
C=CCSc1nnc(-c2c[nH]c3ccccc23)n1CCOC | 1 | 13 | 1 | 22750* | -1 | -2
CCOc1ccc2ccccc2c1/C=N\NC(=O)OC | 7 | -2 | -2 | 11974 | -13 | -3
CCn1c(SCC(=O)N2CCCC2)nnc1-c1ccc(S(=O)(=O)N2CCCCCC2)cc1 | 42 | 12 | u | 19519* | 2 | 2
Cc1ccc(Cl)c2c(N=Nc3ccccc3)c(O)[nH]c12 | 52* | + | -3 | 3404 | u | -10
SMILES | DUSP3 inh | MazF activator | BoNT-A LC inh2 | Bead autofluor | BoNT F protease | Anthrax LF inh2
CCOC(=O)C1CCCN(C(=O)Cc2c(C(=O)O)[nH]c3ccccc23)C1 (configuration not stated) | 12 | 4 | 0 | 23230* | 1 | 0
Cc1ccc(C)c(C(=O)CCC(=O)N2CCN(c3cccc(C(F)(F)F)c3)CC2)c1 | x | -2 | -1 | 4140 | -4 | 6
Cc1cc(=O)n2c(nc3ccccc32)[nH]1 | 0 | -3 | -2 | 24029* | -2 | -1
O=P(c1ccccc1)(c1ccccc1)c1ccc(O)cc1 | 5 | 8 | -4 | 4321 | u | 7
Cc1ccc2c(CC(=O)OCc3cc(=O)n4c(n3)sc3ccccc34)coc2c1 | 11 | -1 | -1 | 5227 | u | 0
CN(C)CCCn1c2c(c(SCC(=O)Nc3ccc4c(c3)OCCO4)nc1=O)CCCC2 | x | 5 | 0 | 3743 | 2 | -14
CCn1c(SCC(=O)Nc2nc(C)cs2)nnc1C(NC(=O)c1ccccc1Cl)C(C)C (configuration not stated) | -1 | 2 | -1 | 2432 | -6 | -2
COc1ccc(N2CCN(C(=O)c3nn(C)c4c3CS(=O)(=O)c3ccccc3-4)CC2)cc1 | -4 | 6 | 1 | 5314 | 4 | 1
COc1ccc(CN2C(=O)c3ccccc3C2c2nnnn2-c2ccc3c(c2)OCCO3)cc1 (configuration not stated) | x | x | 0 | 4321 | 2 | -3
Cc1ccc(C(=O)N2CCN(c3ccc(NC(=O)Cc4ccccc4)cc3)CC2)cc1 | 24 | 6 | -1 | 6158 | -4 | -3
CCCC(=O)Nc1c2c(nn1-c1ccc(C)cc1)CS(=O)(=O)C2 | -16 | 2 | 0 | 2973 | -2 | -2
CCN(CCn1cccn1)Cc1c(C(=O)N2CCCCCCC2)nc2ccc(Cl)cn12 | 44 | -28 | 0 | 2845 | 3 | -2
O=C(O)CCC(=O)N1CCc2cc(S(=O)(=O)NC3CCCC3)ccc21 | 6 | -10 | -2 | 21391* | -3 | 2
O=c1[nH]c2ccc(S(=O)(=O)N3CCN(Cc4ccccc4)CC3)cc2[nH]c1=O | 32 | 5 | -3 | 21331* | -4 | -1
O=C(c1cccc(S(=O)(=O)N2CCOCC2)c1)N1CCN(c2ccc(F)cc2)CC1 | 26 | -3 | 4 | 21227* | 5 | -5
COC(=O)C1=C(C)NC(=O)NC1c1ccccc1 (configuration not stated) | 33 | 16 | -2 | 23564* | -3 | -3
C=CCOC(=O)COc1ccc2c(C)c(CC)c(=O)oc2c1 | 2 | 4 | -1 | 23645* | -3 | -1
COCCCN1C(=O)c2ccc(C(=O)Nc3ccc(C)cc3C)cc2C1=O | 27 | 3 | -1 | 3582 | -23 | 20
O=C(O)c1cc(-c2ccc(Cl)c(Cl)c2)n(-c2ccccc2)n1 | -9 | -3 | -5 | 3925 | 16 | 5
CCCn1c(=O)c2ccccc2n2c(SCc3c(C(=O)OCC)oc4ccccc34)nnc12 | 41 | 13 | 1 | 10290 | -1 | 0
CCCCCCNC(=O)N[C@H](C(=O)NCCC[C@H]1CN2C(=NC[C@H]2C)N1CCC(c1ccccc1)c1ccccc1)C(C)O (some centres not stated) | 26 | x | x | x | x | x
O=C(Nc1cc(Cl)cc(Cl)c1)C1CCC(=O)N1Cc1ccccc1Cl (configuration not stated) | 1 | 5 | 3 | 21909* | 2 | -6
COc1ccc(NC(=O)Cn2cccc2)cc1Cl | 4 | 5 | 2 | 22292* | 1 | -2
CCCCN1C(=O)CC2CCOC21C (configuration not stated) | x | 10 | -1 | 3455 | -12 | -2

Screening data as filed in PubChem.
